# From PubChem BioAssay
# p53 reactivation: re-activators of mutant p53. H1299 p53-A138V BP100-luciferase reporter, luminescence, 24 h. Potency, µM (doses to about 92.2 µM), inactives show top-dose activity change, positive = activation, hits mostly activators. 0.063% of 320,000 active; also: potency is read from the fitted curve at half-maximal effect; % of control where 0% means no effect; nearly all actives have a fitted effect of over 45% in size
#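 H1299 (p53-null), stable ts p53-A138V + BP100-Luc; 1000 cells/well, Opti-MEM/10% FBS; cpd 4 pt, 1:5; 24 h, 37 deg C, 5% CO2; detection reagent 10 min RT; luminescence.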
# ClpP mod: qHTS Assay for Activators of ClpP; 1.9% of 340,000 active; purified B. subtilis ClpP, FRET peptide cleavage, 20 min; Potency, µM (series often up to 57.5 µM), inactives show top-dose activity change, negative = active; active = well fitted falling curve with a large enough effect; inconclusive = small, poorly fitted or top-dose-only effect; inactive = no such curve, though single readings can be large or run the other way; also: potency is read from the fitted curve at half-maximal effect; the source files actives as falling curves though it sought activators and does not explain the sign; nearly all actives have a fitted effect of over 65% in size
# Target sequence (P80244 whole entry, looked up): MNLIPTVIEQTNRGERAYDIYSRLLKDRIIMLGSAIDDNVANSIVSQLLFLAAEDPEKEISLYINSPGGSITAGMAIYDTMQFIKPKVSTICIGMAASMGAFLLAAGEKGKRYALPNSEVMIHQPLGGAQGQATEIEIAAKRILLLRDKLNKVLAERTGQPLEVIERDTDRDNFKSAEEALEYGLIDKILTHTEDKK
#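 Buffer: 100 mM Tris/HCl pH8, 100 mM KCl, 0.05% low protease BSA, 2.5% glycerol, 0.01% Tween-20. ClpP 10 microg/mL final; 20 min RT; delta FRET normalized to ADEP and DMSO controls.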
# B2AR arrestin: beta2AR (human) beta-arrestin recruitment activity; 0.02% of 330,000 active; AID 492947; Potency, µM (titrated, usually from 46.1 µM), inactives show top-dose activation, most hits filed as activators; beta-arrestin recruitment to beta2AR, cell-based reporter;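 also: potency is read from the fitted curve at half-maximal effect; 0% = DMSO controls and full agonism = EC100 isoproterenol or metaproterenol; nearly all actives have a fitted effect of over 65% in size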
# Mito fusion yeast: mitochondrial division inhibition or fusion activation | 0.23% of 320,000 active | S. cerevisiae fusion-defective mutant growth rescue, CellTiterGlo 48 h | Potency, µM (highest dose often 46.1 µM), without a hit: top-dose growth rescue (activation), usual class: activators; also: potency is read from the fitted curve at half-maximal effect; % of control where 0% means no effect; nearly all actives have a fitted effect of over 45% in size
#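 Compounds are tested for their ability to restore growth of mitochondrial fusion-defective yeast strains at non-permissive 37C in YPEG medium over 48 hours. Viability is quantified by luciferase luminescence.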
# Giardia kill: Giardia lamblia killing; Giardia lamblia trophozoite viability; activity change, % at 7.66 µM, hits read low; 0.15% of 340,000 active; AID 540267; in the data active = activity change below about -80%; inconclusive = between about -30% and that limit;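 also: parasites exposed to compound for two days anaerobically before the ATP read; % is scaled to controls: 0 for no effect and ±100 for the full control effect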
#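 Trophozoites 100 cells/well + cpd; 48 hrs, 37 deg C, anaerobic. ATPLite 1-Step added, 15-30 min RT, luminescence read (ATP-based viability).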
# uPA surface inh: blocks generation of uPA at the cell surface; Potency, µM (titrated, usually from 38.3 µM), inactives show at the highest dose activity change, negative = inhibition, actives largely listed as inhibitors; 0.31% of 330,000 active; cell surface uPA generation assay, qHTS; active = well fitted inhibition curve with a large enough effect; inconclusive = small, poorly fitted or top-dose-only effect; inactive = no such curve, though single readings can be large or run the other way; tested in mouse RAW 264.7 cells; also: potency is read from the fitted curve at half-maximal effect; % is scaled to controls: 0 for no effect and ±100 for the full control effect; nearly all actives have a fitted effect of over 55% in size
# The depositor's hits bear a star; ? = inconclusive; · = no result given; ! = not active in a repeat. Compounds with a hit are over-represented: about 2.1% of the library has one in this group of screens. Unless noted, calls follow the shape of the dose curve; as a rule, active = well fitted curve in the direction sought with a large enough effect; inconclusive = small, poorly fitted or top-dose-only effect, or another doubt; inactive = no such curve, though single readings can be large; an effect the other way counts as inactive or inconclusive.
SMILES,p53 reactivation,ClpP mod,B2AR arrestin,Mito fusion yeast,Giardia kill,uPA surface inh
CCCN(C(=O)c1cc(S(=O)(=O)N2CCCCC2)ccc1Cl)C1CCS(=O)(=O)C1 (centres undefined),-1.1%,-3.5%,0.3%,-0.3%,-12.2,-15.0%
COc1cc2c(cc1NC(=S)Nc1ccccc1C)oc1ccccc12,15.7%,-1.1%,-0.1%,-1.6%,-25.8,-1.6%
O=C(O)C1C2C=CC(O2)C1C(=O)NCc1ccc(Cl)cc1 (centres undefined),13.4%,35.5µM*,-0.3%,-3.9%,1.4,4.7%
CCn1c(SCC(=O)N(C)CC(=O)Nc2ccc(OC)cc2)nnc1-c1ccco1,-1.9%,-5.4%,0.1%,0.9%,-12.2,4.5%
CCC(=O)N(CCc1ccccc1)Cc1cc2cc3c(cc2[nH]c1=O)OCO3,-1.2%,14.1µM*,-0.8%,3.4%,-2.0,·
COc1ccc2oc(C(=O)OC(C)C(=O)NCc3ccccc3)c(C)c2c1 (centres undefined),-5.6%,·,0.0%,19.4%,?,-0.5%
Cc1ccc(CNC(=O)c2ccc([N+](=O)[O-])o2)cc1,-26.7%,-3.2%,0.0%,0.7%,-86.5*,-9.4%
CCC(C)Sc1cccc(-c2nc3ccc(C)cn3c2NC2CCCCC2)c1 (centres undefined),-0.9%,15.8µM*!,-0.2%,4.6%,-2.4,4.9%
CCCOc1ccc(C2C(=O)N(C3CCCCCC3)CC(=O)N2CCC)cc1OC (centres undefined),·,1.1%,·,·,·,·
OCCCN1CCN(CCCOc2ccccc2-c2ccccc2)CC1,-6.0%,0.6%,-0.4%,-3.1%,10.8,1.1%
COC(=O)c1sc2nc[nH]c(=O)c2c1C,-11.5%,15.8µM*,-0.9%,-5.9%,-9.4,0.3%
Cc1ccc(C2=CC(c3ccccc3F)n3c(nc4ccccc43)N2)cc1C (centres undefined),·,-0.1%,·,·,·,·
Cc1ccc2nc(SCc3cccc([N+](=O)[O-])c3)nc(C)c2c1,11.9%,3.8%,-1.1%,-1.2%,35.8,4.8%
Cc1ccc2nc(-c3ccc(C)o3)c(Nc3ccc(Cl)cc3)n2c1,·,14.1µM*,·,·,-6.6,·
CCOC(=O)c1c(NC(=O)c2cccc(N3C(=O)CCC3=O)c2)sc(C)c1C,-6.0%,-9.5%,0.4%,1.6%,?,·
O=C(NNC(=O)c1cc2ccccc2cc1O)Nc1ccc(Br)cc1,-2.4%,28.2µM*,-0.4%,1.6%,-1.1,0.7%
CCN1N=C(c2ccccc2)Cn2c1nc1ccccc12,3.2%,14.1µM*,0.1%,3.0%,-0.8,-6.6%
O=C(Nc1ccc2c(c1)C(=O)N(c1ccccc1)C2=O)c1cccs1,3.0%,3.9%,-1.1%,3.6%,-5.6,1.4%
Cc1ccc2c(c1)c1ncnc(N3CCN(c4ccccc4)CC3)c1n2C,6.5%,31.6µM*,0.5%,-0.1%,-20.3,7.1%
c1ccc(CNc2c(-c3cccc(SC4CCCCC4)c3)nc3ccccn23)cc1,9.3%,3.7%,-0.3%,·,-26.8,?
CCN(CC)C(=O)c1ccc2nc(-c3ccccc3)c(-c3ccccc3)nc2c1,-4.5%,25.1µM*,0.4%,16.4%,-5.0,4.6%
COc1ccc(NC(=O)CSC2=Nc3ccccc3C3=NC(CCC(=O)NCCc4ccccc4)C(=O)N23)c(OC)c1 (centres undefined),·,-0.2%,·,·,·,·
COC(=O)c1cc2oc3ccccc3c2n1Cc1c(F)cccc1Cl,·,2.51µM*,·,·,·,·
CCCCN(CC)CCCNC(=O)c1cc2c(=O)[nH]c3ccccc3c2n1C,·,4.0%,·,·,·,·
NC(=S)N=Nc1c(O)n(Cc2ccc(F)cc2)c2ccccc12,-15.4%,2.2%,9.2µM*,-11.8%,9.9,?
C=CCC(c1ccccc1)N(C(C)=O)c1ccco1 (centres undefined),8.3%,·,-0.1%,25.1µM*,0.1,2.1%
C(=C\c1nnc(-c2cccs2)o1)/c1ccccc1,23.7%,14.1µM*,0.3%,-4.9%,-12.3,-19.4%
